# Assay results as given in PubChem BioAssay.
# Inconclusive results are not listed. Active and inactive are the calls of the source. Rule as the data show it, unless noted: active = inhibition above about 30%; inactive = the rest.
# Key:
# [1] = Her2 expression decrease, cell viability multiplex – SKBR3 breast tumor cells, AlphaScreen, ATP viability, primary screen (AID 461;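 active = Her2 level under about 52% in both replicate screens, with viability over 70% of control, limit read from the data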;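 as to Her2 level: lower value means less Her2 protein in the cells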;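 as to viability: percent of carrier control wells set as 100% viability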); settings: SKBR3 Her2 protein level, 18-24 h, measured here: SKBR3 viability, ATP luminescence, at 10 µM
# [2] = biological target: Receptor tyrosine-protein kinase erbB-2 (Homo sapiens) (UniProt P04626); assay: as above; settings: 18-24 h, at 10 µM, stronger effect = lower value
# [3] = reduced viability of SK-BR-3 breast cancer cells – cell-based, 24 h, human, pilot screen (AID 572;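 active = viability at or below 10% of carrier control in both of two separate runs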;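 also: compound exposure lasted between 18 and 24 h rather than exactly 24 h; 100% = carrier-treated control wells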); settings: SK-BR-3 viability, CellTiter-Glo luminescence, at 10 µM, stronger effect = lower value
# [4] = HUVEC growth inhibition – cell-based, human, primary screen (AID 575;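 active = viability at or below 30% in both replicate assays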;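 also: 100% = median of untreated cell wells with 0.1% DMSO on each plate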); settings: HUVEC proliferation, CellTiter-Glo luminescence, 72 h; at 10 µM; stronger effect = lower value
# [5] = H69AR cell proliferation blockers – human, duplicate replicates, primary screen (AID 580;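 active = viability at or under a set limit in both replicates, limit being median viability minus 3 SD, cut at about 48% in these data, passing the limit was not always enough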;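 also: 100% = mean luminescence of untreated wells and 0% = no signal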); settings: H69AR lung tumor cells viability, ATP luminescence, 72 h; at 10 µM; stronger effect = lower value
# [6] = MRP1 drug-resistance reversers in H69AR cells – cell-based, doxorubicin co-treatment, pilot screen (AID 601;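 active = viability loss from added drug above about 55%, and viability with drug at most 40%, in both replicates, limit read from the data, passing the limit was not always enough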); settings: CellTiter-Glo, 72 h, at 10 µM; for differential viability (reversal): stronger effect = higher value
# [7] = yeast transport mutant growth inhibition pilot in 384-well plates, post-Golgi transport modulator project (AID 636; in the data active = inhibition above about 31%); settings: absorbance 615 nm, about 18 h, stronger effect = higher value
# [8] = growth suppression of yeast trafficking mutant, preliminary HTS, modulators of trafficking downstream of Golgi apparatus project, 1536-format plate, OD 615 nm (AID 637); settings: yeast transport mutant growth, absorbance 615 nm, 18 h; stronger effect = higher value
# [9] = S. cerevisiae growth inhibition in permissive medium (OD615), pilot counter-assay for S. cerevisiae lifespan shortening project, permissive growth control (AID 705;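 active = growth inhibition above 25% in both replicates, a cutoff set 3 SD above the mean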); settings: OD615, 24 h, at 10 µM, stronger effect = higher value
# [10] = S. cerevisiae growth inhibition in restrictive medium, OD615, pilot screen, restrictive growth control, yeast lifespan reduction project (AID 706;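 active = growth inhibition above a set limit, 3 SD over mean compound inhibition, in both replicates, cut at about 43% in these data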;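 also: modified DeaD lifespan yeast strain shifted to restrictive glucose medium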); settings: OD615, 48 h, at 10 µM, stronger effect = higher value
# [11] = doxorubicin toxicity protection in MRP-1 cells – H69AR cells, CellTiter-Glo, duplicate, MRP-1 activator project, pilot screen (AID 807;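 active = viability increase at or above a cutoff of the median across tested compounds plus 3 SD, cut at about 8.5% in these data, passing the limit was not always enough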;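 also: compound pretreatment 18-22 h then 72 h combined with doxorubicin; 0% = doxorubicin alone and 100% = vehicle without doxorubicin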); settings: H69AR viability with doxorubicin, CellTiter-Glo luminescence; at 10 µM; stronger effect = higher value
# [12] = viability of HCT116 without oncogenic beta-catenin – human colon tumor cells, pilot screen (AID 823;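 active = cell viability at or below a set limit in both duplicate runs, the limit being the all-compound median minus 4 SD, cut at about 23% in these data, passing the limit was not always enough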;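 also: 0% = wells killed by 20 µM Hyamine and 100% = untreated DMSO cell wells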); settings: HCT116 beta-catenin knockout viability, CellTiter-Glo, 60 h; at 10 µM; stronger effect = lower value
# [13] = viability of PTEN-null HCT116 cells – cell-based, HCT116 clonal line, CellTiter-Glo, pilot screen (AID 824;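 active = viability at or below 27.92% in each of two runs, the all-compound median minus 4 SD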;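 also: 0% = 20 µM Hyamine control and 100% = vehicle cell control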); settings: HCT116 PTEN-deleted viability, 60 h, at 10 µM, stronger effect = lower value
# [14] = RAM pathway blockade in budding yeast – dse1pr::URA3 reporter, 5-FOA selection, pilot screen (AID 869;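 active = inhibition over a set limit, the all-compound mean plus 3 SD, in both replicate runs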;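 also: 0% = DMSO wells with no growth and 100% = 10 µM 1-NA-PP1 with full growth; RAM network block rescues cells from 5-FOA so hits raise OD615 growth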); settings: S. cerevisiae dse1pr::URA3 5-FOA growth, OD615, 2 d; at 10 µM; stronger effect = higher value; strain carries analog-sensitive mutant Cbk1 kinase
# [15] = RAM signaling pathway blockade in yeast – S. cerevisiae, Pdr1DBD-CYC8 efflux-inhibited sensitized strain, primary screen (AID 1298;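 active = RAM network inhibition above 8.4% in each of two replicates, 3 SD over the compound average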;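 also: 0% = DMSO untreated cells without growth and 100% = 10 µM 1-NA-PP1 full growth; higher means more yeast growth rescued from 5-FOA killing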); settings: S. cerevisiae cbk1-as DSE1-URA3 strain, 5-FOA growth OD615, 2 d; at 50 µM; stronger effect = higher value
# [16] = H69AR cells + 2 uM doxorubicin, measured here: viability with 2 uM doxorubicin, stronger effect = lower value
# [17] = H69AR cells, compound alone cytotoxicity
# Chain of Receptor tyrosine-protein kinase erbB-2 (Homo sapiens) (P04626 whole entry, looked up): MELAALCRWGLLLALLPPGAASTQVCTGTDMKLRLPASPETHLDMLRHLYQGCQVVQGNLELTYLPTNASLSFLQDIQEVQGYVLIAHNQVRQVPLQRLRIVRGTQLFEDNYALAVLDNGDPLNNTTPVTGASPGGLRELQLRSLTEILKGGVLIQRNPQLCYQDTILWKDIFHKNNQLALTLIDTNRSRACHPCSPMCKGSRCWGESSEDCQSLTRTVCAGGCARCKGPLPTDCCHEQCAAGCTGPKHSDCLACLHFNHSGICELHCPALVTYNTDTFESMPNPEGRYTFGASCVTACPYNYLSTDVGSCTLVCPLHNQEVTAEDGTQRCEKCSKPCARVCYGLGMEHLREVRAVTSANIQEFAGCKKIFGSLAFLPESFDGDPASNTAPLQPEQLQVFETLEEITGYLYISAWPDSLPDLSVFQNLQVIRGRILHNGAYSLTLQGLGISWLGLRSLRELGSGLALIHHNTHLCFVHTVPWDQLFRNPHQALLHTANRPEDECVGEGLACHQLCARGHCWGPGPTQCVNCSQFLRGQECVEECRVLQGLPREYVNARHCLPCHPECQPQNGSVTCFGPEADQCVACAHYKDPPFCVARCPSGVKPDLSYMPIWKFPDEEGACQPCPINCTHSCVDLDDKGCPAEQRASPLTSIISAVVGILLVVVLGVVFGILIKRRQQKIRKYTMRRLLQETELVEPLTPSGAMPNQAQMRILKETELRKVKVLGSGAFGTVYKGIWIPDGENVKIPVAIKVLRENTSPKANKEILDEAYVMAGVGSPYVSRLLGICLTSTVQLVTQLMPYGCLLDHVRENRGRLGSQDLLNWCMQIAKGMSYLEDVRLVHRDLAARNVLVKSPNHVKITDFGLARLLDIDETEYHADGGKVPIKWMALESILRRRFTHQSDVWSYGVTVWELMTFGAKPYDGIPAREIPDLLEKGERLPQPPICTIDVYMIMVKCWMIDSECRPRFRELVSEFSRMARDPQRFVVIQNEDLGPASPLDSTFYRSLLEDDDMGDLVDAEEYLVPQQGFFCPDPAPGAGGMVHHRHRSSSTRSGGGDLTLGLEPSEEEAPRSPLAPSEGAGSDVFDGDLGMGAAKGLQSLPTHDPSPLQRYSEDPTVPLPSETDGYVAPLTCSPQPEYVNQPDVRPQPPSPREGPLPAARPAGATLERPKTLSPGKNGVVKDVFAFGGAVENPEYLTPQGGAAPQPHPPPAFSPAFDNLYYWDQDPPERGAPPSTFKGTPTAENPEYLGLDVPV
Structure (SMILES),viability [1],Her2 level [2],viability [3],viability [4],viability [5],differential viability (reversal) ([6]; H69AR cells + 2 uM doxorubicin),"viability [6, 16]","viability [6, 17]",inhibition [7],inhibition [8],growth inhibition [9],growth inhibition [10],viability increase [11],viability [12],viability [13],inhibition [14],RAM network inhibition [15]
Cc1nc2c(-c3ccccc3)c(C)nn2c(C)c1CCC(=O)NCc1ccco1,101%,100% (inactive),101% (inactive),88.2% (inactive),90.8% (inactive),14.2% (inactive),76.6%,90.8%,-0.9% (inactive),-2.5% (inactive),-4.98% (inactive),5.46% (inactive),-3.51% (inactive),98.9% (inactive),101% (inactive),1.4% (inactive),5.36% (inactive)
CS(=O)(=O)Nc1ccccc1C(=O)O,102%,80.5% (inactive),102% (inactive),91.5% (inactive),98.8% (inactive),2.55% (inactive),96.3%,98.8%,-2.34% (inactive),-5.17% (inactive),-7.19% (inactive),-1.03% (inactive),-1.2% (inactive),94.9% (inactive),97.6% (inactive),0.72% (inactive),2.56% (inactive)
Cc1ccc(C)c(NC(=O)CSc2nnc(-c3ccccc3)o2)c1,89.5%,104% (inactive),89.5% (inactive),111% (inactive),89.6% (inactive),9.51% (inactive),80.1%,89.6%,-6.4% (inactive),-4.5% (inactive),-4.45% (inactive),-0.695% (inactive),1.83% (inactive),95.9% (inactive),97.2% (inactive),0.49% (inactive),1.79% (inactive)
Cc1ccc(C(=O)NC(Cc2c[nH]c3ccccc23)C(=O)O)o1 (stereo unspecified),95.5%,130% (inactive),95.5% (inactive),87.3% (inactive),88.9% (inactive),1.82% (inactive),87.1%,88.9%,1.95% (inactive),-5% (inactive),1.54% (inactive),-2.65% (inactive),-3.09% (inactive),96.2% (inactive),96.4% (inactive),1.82% (inactive),6.26% (inactive)
CC(=O)N1CCc2c(sc(NC(=O)c3ccc(S(=O)(=O)N(C)C)cc3)c2C#N)C1,83.5%,105% (inactive),83.5% (inactive),73.3% (inactive),87.5% (inactive),5.97% (inactive),81.5%,87.5%,-2.27% (inactive),-5.41% (inactive),-4.59% (inactive),4.39% (inactive),-3.73% (inactive),104% (inactive),94.3% (inactive),0.115% (inactive),1.67% (inactive)
CCOC(=O)N1CCC(c2cc(=O)n3[nH]c(C)c(-c4ccc(F)cc4)c3n2)CC1,67%,80.5% (inactive),67% (inactive),7% (active),21.3% (active),-44.2% (inactive),65.5%,21.3%,0.38% (inactive),-0.33% (inactive),2.81% (inactive),9.87% (inactive),0.52% (inactive),15.8% (active),19.7% (active),0.04% (inactive),0.41% (inactive)
COc1cccc(-c2cc(C(F)(F)F)nc(NCc3ccco3)n2)c1,108%,94.5% (inactive),108% (inactive),61.6% (inactive),95.8% (inactive),8.14% (inactive),87.7%,95.8%,-5.27% (inactive),-1.48% (inactive),0.4% (inactive),18% (inactive),-3.81% (inactive),70.9% (inactive),67.6% (inactive),2.38% (inactive),8.17% (inactive)
Cc1cc(C)nc(NC(=O)c2cnc3sccn3c2=O)n1,106%,88.5% (inactive),106% (inactive),90.5% (inactive),96.5% (inactive),-8.39% (inactive),105%,96.5%,-4.67% (inactive),4.5% (inactive),-12.5% (inactive),-10.7% (inactive),-1.3% (inactive),97.7% (inactive),98.3% (inactive),0.9% (inactive),0.52% (inactive)
